# B2AR arrestin: agonists driving beta-arrestin recruitment to human beta2-adrenergic receptor; AID 492947; 0.02% of 330,000 active; Potency, µM (top dose mostly 46.1 µM), for the others: top-dose activation, most hits filed as activators; P07550; beta-arrestin recruitment to beta2AR, cell-based reporter;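 further: 0% = DMSO controls and full agonism = EC100 isoproterenol or metaproterenol; nearly all actives have a fitted effect of over 65% in size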
# BCR signal inh: inhibitors of chronic active B-cell receptor signaling; ABC-DLBCL IkBa-CBG/CBR reporter, luminescence ratio, 4 h; Potency, µM (doses to about 46.1 µM), for the others: at the top dose activity change, negative = inhibition, most hits filed as inhibitors; 0.05% of 340,000 active; active means well fitted inhibition curve with a large enough effect in the signal ratio, with a control signal flat, not every such curve was filed as active; inconclusive means small, poorly fitted or top-dose-only effect, or effect the other way, or a change in a side signal; the % refers to the signal ratio;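 further: plate controls were basal doxycycline-induced cells for no effect and cells given 10 µM MG132 for full effect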
#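 TMD8 ABC-DLBCL cells carrying doxycycline-inducible green luciferase fused to IkappaBalpha plus unfused red luciferase were exposed to compounds (up to 46 uM) for 4 hrs at 37C. Activity came from the overlap-corrected green/red luminescence ratio.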
# Pin1 inh: inhibitors of human Pin1. Q13526. Pin1 FP peptide displacement, HiFluor488, 10 min. Potency, µM (series often up to 115 µM), without a hit: at the top dose activity, negative = inhibition, usual class: inhibitors. 0.009% of 390,000 active. AID 504891; active means well fitted inhibition curve with a large enough effect in the polarisation, with a control signal flat, not every such curve was filed as active; inconclusive means small, poorly fitted or top-dose-only effect, or effect the other way, or a change in a side signal; inactive means no such curve, though single readings can be large or run the other way; the % refers to the polarisation; further: on the % scale 0 is the no-effect control and ±100 the full control effect
# Target sequence (Q13526 whole entry, looked up): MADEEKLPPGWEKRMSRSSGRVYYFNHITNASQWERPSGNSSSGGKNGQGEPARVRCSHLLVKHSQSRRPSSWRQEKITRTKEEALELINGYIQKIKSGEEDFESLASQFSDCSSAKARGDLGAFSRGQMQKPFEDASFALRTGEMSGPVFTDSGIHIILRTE
# GLS inh: inhibitors of human glutaminase (GLS). O94925. GLS enzymatic activity, qHTS titration. Potency, µM (doses to about 45.5 µM), inactives show top-dose activity change, negative = inhibition, most hits filed as inhibitors. 0.21% of 410,000 active. AID 624170; further: on the % scale 0 is the no-effect control and ±100 the full control effect
#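 Glutamate formation by hKGA was monitored fluorometrically using coupled glutamate oxidase, HRP and Amplex Red. Substrate was added as 1 mM L-glutamine solution; incubation was 30 min at RT after an initial read.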
# Tb PGK inh: T. brucei PGK inhibition; 0.043% of 380,000 active; Potency, µM (series often up to 57.5 µM), inactives show at the highest dose activity change, negative = inhibition, most hits filed as inhibitors; PGK/GAPDH coupled, Kinase-Glo luminescence, 60 min; P07378; further: on the % scale 0 is the no-effect control and ±100 the full control effect; nearly all actives have a fitted effect of over 60% in size
#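 Luminescent ATP detection (Kinase-Glo Plus) follows a 60-minute room-temperature incubation, with wells lacking PGK as controls. Buffer: 100 mM TEA (pH 7.6), 5 mM MgCl2, 0.01% Tween-20. Coupling enzyme GAPDH (100 nM final) supplies unstable 1,3-BPG in-well.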
# Tb PFK inh-1: blocks T. brucei phosphofructokinase; O15648; T. brucei PFK, ADP-Glo luminescence; Potency, µM (series often up to 57.5 µM), for inactives: top-dose activity, negative = inhibition, hits mostly inhibitors; 0.17% of 330,000 active; AID 485367;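 further: 0% = uninhibited 1x PFK enzyme wells and -100% = no-enzyme wells; nearly all actives have a fitted effect of over 60% in size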
# Target sequence (O15648 whole entry, looked up): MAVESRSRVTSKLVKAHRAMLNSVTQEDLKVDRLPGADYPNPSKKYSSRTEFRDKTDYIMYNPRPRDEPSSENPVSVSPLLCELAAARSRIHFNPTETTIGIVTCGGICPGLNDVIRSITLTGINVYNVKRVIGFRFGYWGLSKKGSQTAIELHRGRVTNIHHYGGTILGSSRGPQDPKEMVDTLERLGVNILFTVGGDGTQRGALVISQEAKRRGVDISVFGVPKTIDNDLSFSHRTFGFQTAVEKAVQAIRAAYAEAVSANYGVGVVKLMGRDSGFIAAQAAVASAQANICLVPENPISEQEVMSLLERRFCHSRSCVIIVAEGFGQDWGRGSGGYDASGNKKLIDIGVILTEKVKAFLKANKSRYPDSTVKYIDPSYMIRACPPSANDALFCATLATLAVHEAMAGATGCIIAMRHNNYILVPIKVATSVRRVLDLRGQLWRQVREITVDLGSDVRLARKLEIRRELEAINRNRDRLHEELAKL
#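 ADP-Glo luminescence quantified ADP after 45 min at room temperature, with 1.25 nM T. brucei PFK, 0.1 mM ATP and 0.5 mM fructose-6-phosphate in pH 8.0 TEA buffer. qHTS titrations up to 57 µM; curves classified by quality.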
# TbPFK ATP: Tb phosphofructokinase inhibition, orthogonal luminescence | shares compounds with Tb PFK inh-1 | Tb PFK enzyme, ATP depletion, Kinase-Glo Plus luminescence | Potency, µM (doses to about 57.5 µM), for the others: top-dose inhibition | 47% of 1,100 active | AID 504636; calls by dose curve; further: nearly all actives have a fitted effect of over 60% in size
# Tb PFK inh-2: T. brucei PFK enzyme inhibition, hit validation; shares compounds with Tb PFK inh-1; purified T. brucei PFK, ADP-Glo luminescence, 45 min; Potency, µM (doses to about 57.5 µM), inactives show at the highest dose activity change, negative = inhibition, hits mostly inhibitors; 41% of 1,100 active;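 further: plate controls were full PFK enzyme control for no effect and no enzyme control for full effect; nearly all actives have a fitted effect of over 60% in size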
# * hit, by the source's call; i = inactive; u = inconclusive; x = not tested or not shown; [ ] = dose if it differs, or a comment. A selection: hits, their analogues and other compounds. The true share with any hit is near 0.42%. Unless noted, the call rests on the fitted dose curve; in most records, active means well fitted curve in the direction sought with a large enough effect; inconclusive means small, poorly fitted or top-dose-only effect, or another doubt; inactive means no such curve, though single readings can be large; an effect the other way counts as inactive or inconclusive. Potency means the concentration at half of the fitted maximal effect.
SMILES,B2AR arrestin,BCR signal inh,Pin1 inh,GLS inh,Tb PGK inh,Tb PFK inh-1,TbPFK ATP,Tb PFK inh-2
O=C(NCCCN1CCOCC1)c1sc2cc([N+](=O)[O-])ccc2c1Cl,-1.1%,-1.1%,-8.2%,0.0%,2.8%,10.7µM*,3.38µM*,4.26µM*
CC(C)(C)c1cc(OC(=O)Cc2ccccc2)ccc1O,0.3%,-16.8%,u,2.6%,3.7%,0.2%,x,x
CC(=O)Oc1ccc(CC(C(=O)O)N2C(=O)c3ccccc3C2=O)cc1 (configuration not stated),-1.0%,1.2%,7.5%,-24.3%,31.6µM*,u,16.9µM*,u
O=S(=O)(Nc1ccccc1)c1cccc2nsnc12,-0.6%,-2.1%,-5.6%,3.1%,-10.2%,u,u,u
CCC(=O)OC1(c2ccccc2)CCN(C)CC1,x,x,x,-2.4%[99.4 µM],x,x,x,x
CC(=O)Nc1nnc(SCC(=O)c2ccc(F)cc2)s1,0.3%,u,-9.5%,-12.4%,-5.1%,2.3%,x,x
C[C@]12CC[C@@H]3c4ccc(O)c(O)c4CC[C@H]3[C@@H]1CC[C@@H]2O,-0.3%,u,-7.6%,u,-8.8%,13.5µM*,7.57µM*,13.5µM*
N#Cc1c(F)cccc1NCc1cccnc1,0.0%,-1.5%,-15.5%,-2.8%,9.4%,u,u,-9.1%
CC(=O)N[C@@H]1c2c(ccc3ccccc23)OC[C@@H]1COC(C)=O,-1.2%,-4.2%,0.4%,u,-8.5%,u,-30.3%,u
CC1OC(O[C@H]2C[C@@H](O)[C@]3(CO)[C@@H]4C(CC[C@]3(O)C2)[C@@]2(O)CC[C@H](C3=CC(=O)OC3)[C@@]2(C)C[C@H]4O)C(O)C(O)C1O (some centres not stated),x,x,x,-15.6%,x,x,x,x
O=C(CCS(=O)(=O)c1ccc(Br)cc1)Nc1ccc(Br)cc1F,-0.5%,0.3%,-3.2%,-2.0%,-11.7%,u,u,u
CN1CCc2cccc3c2[C@H]1Cc1ccc(O)c(O)c1-3,u,u,u,u,-1.8%,1.9µM*,2.69µM*,6.75µM*
CCCCn1c(=O)c(C(=O)NCc2ccncc2)c(O)c2ccccc21,u,u,-2.3%,4.6%,1.6%,-1.9%,x,x
CNC(=O)c1cccn(Cc2cccc(C(F)(F)F)c2)c1=O,0.3%,u,-1.4%,-1.6%,-8.0%,-10.0%,x,x
Cc1nn(Cc2ccc(Cl)c(Cl)c2)c(C)c1NC(=O)c1cc(-c2ccco2)on1,-0.1%,-3.8%,64.8%,3.2%,2.1%,4.78µM*,2.69µM*,6.01µM*
O=C1NC(=O)N(CCc2ccc(F)cc2)C(=O)/C1=C\C=C\c1ccccc1,0.2%,11.0%,9.8%,78.7%,-4.5%,-1.2%,x,x
O=C(CCN1CCN(Cc2ccccc2)CC1)NNC(=O)Cc1ccc(Cl)c(Cl)c1,-0.4%,-3.4%,2.9%,1.9%,-7.7%,16.9µM*,8.49µM*,10.7µM*
C[C@H](NC(=O)C1CCN(S(=O)(=O)c2ccccc2)CC1)C(=O)NCc1ccc(Cl)c(Cl)c1,0.4%,u,-3.6%,-3.8%,8.3%,26.9µM*,21.3µM*,u
O=C(Nc1ccccc1F)Oc1cccc(OC(=O)Nc2ccccc2F)c1,-0.3%,u,-6.3%,6.0%,-5.3%,-7.1%,x,x
COc1ccc(C(CNC(=O)Cc2ccc(Cl)c(Cl)c2)N2CCCCC2)cc1 (configuration not stated),-0.8%,2.2%,-5.8%,4.4%,-3.4%,-7.1%,x,x
N#CCSc1nnc(CNc2cccc(Cl)c2)o1,-0.6%,0.0%,-1.9%,16.9%,1.5%,23.9µM*,13.5µM*,21.3µM*
CC(C)COP(=O)(c1ccc(N(C)C)cc1)C(O)c1ccccn1 (configuration not stated),0.2%,u,-0.7%,47.3%,-12.0%,-1.0%,x,x
Cc1cc(NS(=O)(=O)c2ccc(NC(=O)COc3ccc(Br)cc3)cc2)nc(C)n1,-1.0%,0.5%,-2.7%,u,0.8%,u,8.49µM*,23.9µM*
CCc1ccc(NC(=O)Cn2c(=O)oc3cc(S(=O)(=O)NCc4ccccc4)ccc32)cc1,x,x,u,-4.9%,9.5%,x,x,x
FC(F)OC(F)(F)C(F)Cl (configuration not stated),x,x,x,7.4%,x,x,x,x
SMILES,B2AR arrestin,BCR signal inh,Pin1 inh,GLS inh,Tb PGK inh,Tb PFK inh-1,TbPFK ATP,Tb PFK inh-2
CC(NC(=O)c1ccco1)C(=O)N1CCN(c2cccc(C(F)(F)F)c2)CC1 (configuration not stated),4.9%,-2.7%,0.5%,-8.5%,i,u,14.3%,-9.7%
COc1ccc(OC)c(/C=N/NC(=O)CCc2ccc(O)c(O)c2)c1,-1.1%,u,1.3%,u,-6.7%,1.69µM*,u,-29.0%
CC(C)c1c(C(=O)N/N=C/c2cccc(OCc3ccccc3)c2)nnn1-c1nonc1N,-0.3%,u,8.1%,0.2%,-1.3%,-3.6%,x,x
C[C@]12CC[C@H](OS(=O)(=O)O)CC1=CCC1C2CC[C@]2(C)C(=O)CC[C@@H]12 (some centres not stated),x,x,x,19.8%,x,x,x,x
COc1cc(/C=C(\C#N)C(=O)c2ccc(O)c(O)c2)cc(I)c1O,-0.6%,u,u,12.8%,u,1.69µM*,6.4%,-17.3%
O=C(C1CCN(S(=O)(=O)c2ccccc2)CC1)N1CCC2(CC1)OCCO2,-0.1%,5.7%,-7.7%,5.4%,-1.3%,-1.5%,x,x
O=C(c1cc([N+](=O)[O-])ccc1N1CCNCC1)N1CCOCC1,-0.2%,-6.4%,-0.3%,1.3%,-1.5%,u,x,x
NC1CCc2cc(O)c(O)cc2C1 (configuration not stated),-0.1%,-13.3%,-2.1%,u,-8.1%,6.75µM*,2.69µM*,2.69µM*
Cc1ccc2c(c1)[C@@H]1CN(C)CC[C@H]1N2,x,x,x,42.6%,x,x,x,x
O=C(OCc1cc(=O)n2nc(C3CC3)sc2n1)c1ccc(NC(=O)c2ccccc2Cl)cc1,x,x,u,19.1%,-5.4%,x,x,x
Oc1ccc2[nH]cc(CCCCN3CC=C(c4ccccc4)CC3)c2c1,x,x,x,15.1%,x,x,x,x
O=C1OC(=O)C2C3CCC(O3)C12 (configuration not stated),0.9%,12.4%,x,x,x,-7.5%,x,x
Nc1ccc2ccccc2c1,x,x,-0.3%,14.5%,-7.6%,x,x,x
COC(=O)/C(C#N)=C(/Nc1ccc(F)c(Cl)c1)C(F)(F)F,-0.2%,u,-5.1%,1.9%,-4.4%,26.9µM*,12µM*,26.9µM*

# Assay outcomes deposited in PubChem BioAssay by National Center for Advancing Translational Sciences (NCATS).
